# Laboratory results from ChEMBL document CHEMBL1961873, “Compounds: GSK PKIS; Assays: Nanosyn kinase panel” (2012).
# “And” between values parts separate entries of the source, which are not always exact repeats. Identical values can stand only once.
# Assays:
# [1] = target: CDK3/Cyclin E (Homo sapiens) (UniProt P24864+Q00526); conditions: at 1 µM;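 note: each figure is a mean percent inhibition of the CDK3/cyclin E complex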
# [2] = target: Cyclin-dependent kinase 4 (Homo sapiens) (UniProt P11802); conditions: at 0.1 µM
# [3] = target: Cyclin-dependent kinase 4 (Homo sapiens) (UniProt P11802); conditions: at 1 µM
# [4] = target: Cyclin-dependent kinase 5 (Homo sapiens) (UniProt Q00535); conditions: at 0.1 µM
# [5] = target: Cyclin-dependent kinase 5 (Homo sapiens) (UniProt Q00535); conditions: at 1 µM
# [6] = target: Cyclin-dependent kinase 6 (Homo sapiens) (UniProt Q00534); conditions: at 0.1 µM
# [7] = target: Cyclin-dependent kinase 6 (Homo sapiens) (UniProt Q00534); conditions: at 1 µM
# [8] = target: Dual specificity protein kinase CLK2 (Homo sapiens) (UniProt P49760); conditions: at 0.1 µM
# [9] = target: Dual specificity protein kinase CLK2 (Homo sapiens) (UniProt P49760); conditions: at 1 µM
# [10] = target: Dual specificity protein kinase CLK3 (Homo sapiens) (UniProt P49761); conditions: at 0.1 µM
# [11] = target: Dual specificity protein kinase CLK3 (Homo sapiens) (UniProt P49761); conditions: at 1 µM
# [12] = target: Dual specificity tyrosine-phosphorylation-regulated kinase 1A (Homo sapiens) (UniProt Q13627); conditions: at 0.1 µM
# [13] = target: Dual specificity tyrosine-phosphorylation-regulated kinase 1A (Homo sapiens) (UniProt Q13627); conditions: at 1 µM
# [14] = target: Dual specificity tyrosine-phosphorylation-regulated kinase 1B (Homo sapiens) (UniProt Q9Y463); conditions: at 0.1 µM
# [15] = target: Dual specificity tyrosine-phosphorylation-regulated kinase 1B (Homo sapiens) (UniProt Q9Y463); conditions: at 1 µM
# [16] = target: T1, Dual specificity tyrosine-phosphorylation-regulated kinase 2 (Homo sapiens) (UniProt Q92630); conditions: at 0.1 µM
# T1 sequence (whole entry): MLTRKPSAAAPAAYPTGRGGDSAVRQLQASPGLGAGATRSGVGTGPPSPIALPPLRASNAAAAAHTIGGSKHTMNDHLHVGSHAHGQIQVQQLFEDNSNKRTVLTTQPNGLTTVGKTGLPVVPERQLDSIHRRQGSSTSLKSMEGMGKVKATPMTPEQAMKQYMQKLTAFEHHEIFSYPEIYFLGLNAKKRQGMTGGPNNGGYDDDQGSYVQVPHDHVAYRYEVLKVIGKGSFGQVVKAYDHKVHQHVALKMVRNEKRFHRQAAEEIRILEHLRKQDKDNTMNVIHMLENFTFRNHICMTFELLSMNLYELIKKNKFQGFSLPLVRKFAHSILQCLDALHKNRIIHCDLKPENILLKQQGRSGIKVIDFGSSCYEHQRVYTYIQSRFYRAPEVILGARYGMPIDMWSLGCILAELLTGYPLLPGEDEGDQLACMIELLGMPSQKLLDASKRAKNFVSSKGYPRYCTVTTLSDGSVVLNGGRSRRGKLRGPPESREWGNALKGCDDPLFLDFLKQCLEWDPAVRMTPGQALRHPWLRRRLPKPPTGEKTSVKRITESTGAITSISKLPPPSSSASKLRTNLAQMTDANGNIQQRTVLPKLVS
# [17] = target: T1, Dual specificity tyrosine-phosphorylation-regulated kinase 2 (Homo sapiens); conditions: at 1 µM
# [18] = target: Glycogen synthase kinase-3 alpha (Homo sapiens) (UniProt P49840); conditions: at 0.1 µM
# [19] = target: Glycogen synthase kinase-3 alpha (Homo sapiens) (UniProt P49840); conditions: at 1 µM
# [20] = target: Glycogen synthase kinase-3 beta (Homo sapiens) (UniProt P49841); conditions: at 0.1 µM;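 note: values are mean percent inhibition of GSK3B activity, from the GSK Published Kinase Inhibitor Set (PKIS) screening dataset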
# Chain of Glycogen synthase kinase-3 beta (Homo sapiens) (P49841 whole entry, looked up): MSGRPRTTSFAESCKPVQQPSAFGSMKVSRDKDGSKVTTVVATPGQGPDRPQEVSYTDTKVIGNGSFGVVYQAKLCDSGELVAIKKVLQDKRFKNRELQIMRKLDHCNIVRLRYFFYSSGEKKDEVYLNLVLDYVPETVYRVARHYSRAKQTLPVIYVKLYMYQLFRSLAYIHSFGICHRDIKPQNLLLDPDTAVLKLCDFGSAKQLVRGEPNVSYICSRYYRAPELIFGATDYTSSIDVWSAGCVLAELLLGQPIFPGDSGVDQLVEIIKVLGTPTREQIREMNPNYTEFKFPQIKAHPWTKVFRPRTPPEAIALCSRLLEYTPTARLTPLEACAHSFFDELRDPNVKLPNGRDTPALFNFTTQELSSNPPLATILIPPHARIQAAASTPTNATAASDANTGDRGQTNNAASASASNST
# Chain of Glycogen synthase kinase-3 alpha (Homo sapiens) (P49840 2-483 limits assumed): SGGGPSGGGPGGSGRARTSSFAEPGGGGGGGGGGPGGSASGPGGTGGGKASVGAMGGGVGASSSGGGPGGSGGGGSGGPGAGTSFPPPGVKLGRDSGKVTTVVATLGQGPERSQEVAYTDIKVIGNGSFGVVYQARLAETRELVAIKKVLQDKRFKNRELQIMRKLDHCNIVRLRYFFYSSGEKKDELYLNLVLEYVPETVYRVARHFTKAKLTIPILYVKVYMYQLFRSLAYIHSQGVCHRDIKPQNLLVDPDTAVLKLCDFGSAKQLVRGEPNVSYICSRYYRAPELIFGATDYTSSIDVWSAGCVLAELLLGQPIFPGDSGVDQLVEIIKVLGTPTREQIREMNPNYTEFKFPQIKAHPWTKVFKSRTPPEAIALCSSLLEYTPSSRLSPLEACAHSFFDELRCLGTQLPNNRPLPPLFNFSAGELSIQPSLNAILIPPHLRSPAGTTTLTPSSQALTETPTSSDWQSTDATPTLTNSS
# Chain of Cyclin-dependent kinase 5 (Homo sapiens) (Q00535 whole entry, looked up): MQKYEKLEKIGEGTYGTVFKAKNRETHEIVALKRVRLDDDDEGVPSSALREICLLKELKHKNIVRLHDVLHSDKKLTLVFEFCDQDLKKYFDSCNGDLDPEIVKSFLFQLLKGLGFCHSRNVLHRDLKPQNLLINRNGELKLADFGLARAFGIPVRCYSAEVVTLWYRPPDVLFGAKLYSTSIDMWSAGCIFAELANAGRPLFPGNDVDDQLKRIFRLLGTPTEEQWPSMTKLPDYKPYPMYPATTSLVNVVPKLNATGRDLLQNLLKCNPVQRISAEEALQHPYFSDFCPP
# Chain of Dual specificity tyrosine-phosphorylation-regulated kinase 1B (Homo sapiens) (Q9Y463 whole entry, looked up): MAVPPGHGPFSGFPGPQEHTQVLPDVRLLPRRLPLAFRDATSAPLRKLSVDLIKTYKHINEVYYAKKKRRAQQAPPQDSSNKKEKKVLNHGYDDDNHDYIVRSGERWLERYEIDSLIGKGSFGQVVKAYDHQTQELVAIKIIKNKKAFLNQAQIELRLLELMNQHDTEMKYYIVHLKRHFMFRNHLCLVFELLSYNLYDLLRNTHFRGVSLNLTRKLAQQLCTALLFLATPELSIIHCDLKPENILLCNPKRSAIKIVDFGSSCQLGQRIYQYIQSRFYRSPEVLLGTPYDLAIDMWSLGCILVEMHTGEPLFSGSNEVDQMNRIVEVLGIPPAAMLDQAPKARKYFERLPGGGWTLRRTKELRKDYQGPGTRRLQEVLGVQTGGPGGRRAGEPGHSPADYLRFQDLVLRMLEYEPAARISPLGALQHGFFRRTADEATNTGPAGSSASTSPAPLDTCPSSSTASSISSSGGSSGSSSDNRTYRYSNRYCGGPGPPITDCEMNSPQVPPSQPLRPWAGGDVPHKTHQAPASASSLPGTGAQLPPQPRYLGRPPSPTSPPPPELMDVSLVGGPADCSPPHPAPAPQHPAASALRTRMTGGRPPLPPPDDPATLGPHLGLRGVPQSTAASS
# Chain of Dual specificity protein kinase CLK2 (Homo sapiens) (P49760 whole entry, looked up): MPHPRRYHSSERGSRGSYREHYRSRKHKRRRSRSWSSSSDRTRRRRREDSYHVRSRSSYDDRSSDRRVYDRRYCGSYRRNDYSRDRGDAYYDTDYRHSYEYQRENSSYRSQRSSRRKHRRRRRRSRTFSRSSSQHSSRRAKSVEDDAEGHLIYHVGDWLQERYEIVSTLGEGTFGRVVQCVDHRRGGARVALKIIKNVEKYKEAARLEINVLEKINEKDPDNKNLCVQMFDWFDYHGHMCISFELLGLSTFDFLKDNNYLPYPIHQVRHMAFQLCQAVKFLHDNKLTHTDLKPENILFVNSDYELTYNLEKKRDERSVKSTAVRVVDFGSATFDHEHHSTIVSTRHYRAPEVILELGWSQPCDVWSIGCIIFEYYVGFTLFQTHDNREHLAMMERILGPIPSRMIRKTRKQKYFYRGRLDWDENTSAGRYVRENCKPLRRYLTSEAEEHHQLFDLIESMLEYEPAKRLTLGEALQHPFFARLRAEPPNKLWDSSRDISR
# Chain of Dual specificity protein kinase CLK3 (Homo sapiens) (P49761 whole entry, looked up): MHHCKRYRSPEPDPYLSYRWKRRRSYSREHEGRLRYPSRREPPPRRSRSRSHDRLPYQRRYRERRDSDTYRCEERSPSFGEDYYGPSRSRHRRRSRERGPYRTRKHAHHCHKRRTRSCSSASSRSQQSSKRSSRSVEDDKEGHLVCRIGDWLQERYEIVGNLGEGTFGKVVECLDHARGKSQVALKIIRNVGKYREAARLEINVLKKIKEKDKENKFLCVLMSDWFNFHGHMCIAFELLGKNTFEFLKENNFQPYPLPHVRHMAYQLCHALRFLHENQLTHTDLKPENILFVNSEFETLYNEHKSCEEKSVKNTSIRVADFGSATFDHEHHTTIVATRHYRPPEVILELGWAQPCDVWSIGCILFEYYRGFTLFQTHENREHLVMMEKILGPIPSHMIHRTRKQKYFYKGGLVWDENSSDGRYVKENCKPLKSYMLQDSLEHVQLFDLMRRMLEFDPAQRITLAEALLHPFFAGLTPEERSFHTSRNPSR
# Chain of Cyclin-dependent kinase 4 (Homo sapiens) (P11802 whole entry): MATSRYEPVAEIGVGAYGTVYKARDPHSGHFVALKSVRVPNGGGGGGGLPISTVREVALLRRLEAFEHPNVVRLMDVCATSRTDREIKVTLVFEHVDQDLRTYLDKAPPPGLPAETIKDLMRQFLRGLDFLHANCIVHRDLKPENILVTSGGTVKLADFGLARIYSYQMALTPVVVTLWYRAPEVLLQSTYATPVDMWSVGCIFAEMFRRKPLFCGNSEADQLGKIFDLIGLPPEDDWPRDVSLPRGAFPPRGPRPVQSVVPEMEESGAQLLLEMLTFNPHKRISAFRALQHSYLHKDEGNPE
# Chain of Cyclin-dependent kinase 6 (Homo sapiens) (Q00534 whole entry): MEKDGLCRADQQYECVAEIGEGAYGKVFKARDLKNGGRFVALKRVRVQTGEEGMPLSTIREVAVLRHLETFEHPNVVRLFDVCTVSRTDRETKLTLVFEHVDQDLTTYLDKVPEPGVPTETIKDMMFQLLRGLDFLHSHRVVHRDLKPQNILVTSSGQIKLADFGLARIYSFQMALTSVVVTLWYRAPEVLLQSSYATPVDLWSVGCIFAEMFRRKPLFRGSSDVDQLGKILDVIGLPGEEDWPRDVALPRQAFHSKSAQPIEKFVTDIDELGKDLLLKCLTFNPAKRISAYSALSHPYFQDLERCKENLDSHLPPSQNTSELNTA
# Chain of CDK3/Cyclin E (Homo sapiens) (P24864 whole entry, looked up): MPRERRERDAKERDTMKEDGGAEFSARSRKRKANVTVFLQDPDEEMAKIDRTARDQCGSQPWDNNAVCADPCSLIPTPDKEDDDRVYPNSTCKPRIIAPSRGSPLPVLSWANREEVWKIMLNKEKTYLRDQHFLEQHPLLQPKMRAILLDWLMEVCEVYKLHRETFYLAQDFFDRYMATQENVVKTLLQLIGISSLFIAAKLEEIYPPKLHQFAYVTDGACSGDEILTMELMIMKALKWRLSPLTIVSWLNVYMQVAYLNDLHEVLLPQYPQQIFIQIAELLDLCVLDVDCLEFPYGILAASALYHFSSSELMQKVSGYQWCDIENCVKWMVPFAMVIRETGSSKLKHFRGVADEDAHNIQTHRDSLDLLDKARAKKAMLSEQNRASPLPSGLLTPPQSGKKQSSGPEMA
# Chain of CDK3/Cyclin E (Homo sapiens) (Q00526 whole entry, looked up): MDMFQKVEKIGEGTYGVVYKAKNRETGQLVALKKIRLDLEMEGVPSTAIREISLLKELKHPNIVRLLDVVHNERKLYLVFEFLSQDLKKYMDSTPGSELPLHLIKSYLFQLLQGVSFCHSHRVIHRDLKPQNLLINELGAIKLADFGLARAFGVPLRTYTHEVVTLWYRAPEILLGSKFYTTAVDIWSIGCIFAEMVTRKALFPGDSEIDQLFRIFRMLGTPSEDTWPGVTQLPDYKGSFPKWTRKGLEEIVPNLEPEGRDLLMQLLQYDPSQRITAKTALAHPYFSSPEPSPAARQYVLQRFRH
Compound,inhibition [1],inhibition [2],inhibition [3],inhibition [4],inhibition [5],inhibition [6],inhibition [7],inhibition [8],inhibition [9],inhibition [10],inhibition [11],inhibition [12],inhibition [13],inhibition [14],inhibition [15],inhibition [16],inhibition [17],inhibition [18],inhibition [19],inhibition [20]
CN1CCN(Cc2ccc(-c3cc4ncnc(Nc5ccc(OCc6cccc(F)c6)c(Cl)c5)c4s3)o2)CC1,-0.88% and -0.53%,0.41% and 3.55%,4.82% and 8.07%,1.3% and 1.22%,2.71% and 2.36%,-3.55% and 3.09%,-1.42% and 9.4%,-0.35% and 2.37%,-0.11% and 1.21%,-0.14% and 1.15%,0.78% and 2.08%,2.29% and 3.65%,3.25% and 6.67%,-1.48% and 1.67%,-0.65% and 3.95%,2.17% and 3.19%,1.22% and 4.53%,4.34% and 12.6%,3.93% and 13.7%,2.82% and 10.6%
O=C(O[C@H]1CN[C@H](C#Cc2cc3ncnc(Nc4ccc5c(cnn5Cc5ccccc5)c4)c3s2)C1)N1CCOCC1,-1.05%,0.36%,3.2%,2.53%,3.35%,-1.23%,0.26%,-1.51%,-0.74%,-0.96%,-0.49%,-4.04%,-3.74%,-1.09%,-0.85%,-0.74%,-3.59%,1.95%,3.19%,1.44%
CN1CCC(n2cnc(-c3ccc(F)cc3)c2-c2ccnc(NCCO)n2)CC1,-0.43%,2.07%,2.04%,0.67%,0.7%,3.75%,2.73%,1.02%,2.41%,3.29%,3.15%,3.36%,3.78%,-0.1%,1.43%,2.57%,3.9%,3.17%,5.09%,3.17%
CS(=O)(=O)CCNCc1ccc(-c2ccc3ncnc(Nc4ccc(OCc5cccc(C(F)(F)F)c5)cc4)c3c2)o1,1.01%,3.72%,2.89%,0.15%,0.08%,0.44%,1.5%,0.99%,1.97%,1.09%,1.18%,2.76%,5.29%,-0.58%,1.03%,3.45%,6.22%,2.81%,1.39%,1.65%
CN(C)CCNC(=O)Nc1ccc(N(C)c2ccnc(Nc3ccc(CS(C)(=O)=O)cc3)n2)cc1,0.2%,3.81%,4.81%,0.85%,2.57%,0.28%,4.3%,0.9%,3.79%,2.16%,2.89%,2.86%,5.24%,1.37%,1.57%,2.66%,4.33%,1.56%,4.32%,0.61%
CNC(=O)c1cncc(/C=C/c2ccccc2C)c1,0.23%,1.9%,7.47%,4.11%,10.4%,3.69%,4.46%,2.83%,2.46%,1.79%,2.09%,1.38%,1.83%,0.2%,0.92%,1.99%,3.1%,5.39%,12.3%,5.07%
CS(=O)(=O)Nc1ccc(-c2ccc3c(NC(=O)C4CC4)n[nH]c3c2)cc1,6.25%,2.19%,6.78%,0.45%,1.18%,7.5%,36.3%,0.87%,3.05%,1.51%,4.08%,1.29%,6.04%,-0.26%,2.94%,2.37%,2.73%,2.08%,7.33%,1.51%
COc1c(C(N)=O)cc(-c2ccc(Cl)cc2)cc1-c1ccc(S(N)(=O)=O)cc1,-0.77%,3.98%,3.06%,0.65%,0.17%,-0.9%,-0.36%,3.22%,5.16%,0.71%,0.31%,3.11%,4.97%,-0.92%,-0.01%,3.75%,8.4%,1.76%,2.57%,0.69%
NS(=O)(=O)c1ccc(N/N=C2\C(=O)Nc3ccc(C(=O)NCc4ccncc4)cc32)cc1,96.3%,14%,52.3%,47.7%,79.1%,8.64%,58.6%,2.87%,36.8%,1.92%,3.91%,2.11%,9.79%,1.01%,11.3%,2.69%,8.09%,35.3%,75.7%,38.4%
COc1cc(N2CCN(C(C)C)CC2)ccc1Nc1nc(Nc2cccc(F)c2C(=O)O)c2cc[nH]c2n1,-1.26%,2.63%,2.75%,1.71%,2.09%,5.01%,4.74%,5.61%,41%,3.73%,7.82%,5.55%,23%,5.54%,32.6%,2.88%,4.2%,5%,6.33%,3.95%
FC(F)(F)CNc1nccc(-c2cnn3ncccc23)n1,11.2%,2.33%,10.8%,3.62%,22.9%,0.9%,3.37%,5.19%,51%,0.47%,2.91%,14.6%,60.1%,16.1%,59%,2.04%,14.3%,3.64%,7.01%,2.33%
N#Cc1ccc2c(-c3ccnc(NC4CC4)n3)c(-c3ccc(F)cc3)nn2c1,-1.23%,-0.21%,1.61%,-0.1%,-0.13%,-1.07%,2.32%,-0.43%,-1.71%,-0.22%,-0.84%,1.91%,0.14%,-0.4%,-2.94%,0.64%,-0.6%,5.27%,24.3%,8.49%
NS(=O)(=O)c1cccc(N/C=C2\C(=O)Nc3ccccc32)c1,11.3%,5.5%,18.1%,2.87%,16.5%,2.67%,55.6%,2.13%,13.7%,1.92%,3.43%,4.67%,7.61%,1.69%,4.25%,3.56%,9.5%,4.32%,20%,3.36%
